According to the supplement of paper PMC7530171:
± gives the standard deviation.

Tested on: THP-1 macrophages infected with Mycobacterium tuberculosis H37Rv
Assay: intracellular M.tb growth inhibition relative to DMSO (0) and 4 uM bedaquiline (100); higher = stronger inhibition of intracellular bacterial growth
Settings: 10 µM; 4 days
Procedure: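 OICR kinase inhibitor library screened in duplicate at 10 uM against THP-1 macrophages (PMA-differentiated) infected with M. tuberculosis H37Rv-pTEC27 (tdTomato RFP), 4 days at 37 C. Rows with complete host cell loss (placeholder inhibition 0, cell loss 100) were removed.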

Row | SMILES | intracellular M.tb growth inhibition
1 | O=[N+]([O-])c1ccc(-c2nc(-c3ccc(F)cc3)c(-c3ccncc3)[nH]2)cc1 | 36.6 ± 3.6%
2 | Cc1[nH]c(/C=C2\C(=O)Nc3ccc(S(=O)(=O)N(C)c4cccc(Cl)c4)cc32)c(C)c1C(=O)N1CCN(C)CC1 | 41.9 ± 66%
3 | CCN(CC)CCNC(=O)c1c(C)[nH]c(/C=C2\C(=O)Nc3ccc(F)cc32)c1C [Sunitinib Malate] | -45.8 ± 29%
4 | COc1cc2ncnc(-n3nc(-c4ccccn4)nc3N)c2cc1OC | -77 ± 180%
5 | c1ccc(-c2n[nH]c3c2oc2ccccc23)cc1 | 7.69 ± 11%
6 | Cc1nc(N)sc1-c1ccnc(Nc2ccc(N3CCOCC3)cc2)n1 | 13.1 ± 18%
7 | COc1cc(/C=C(\C#N)C(N)=O)cc(CSc2nc3ccccc3s2)c1O | 21 ± 6.4%
8 | Cc1cc(Nc2cc(N3CCN(C)CC3)nc(Sc3ccc(NC(=O)C4CC4)cc3)n2)n[nH]1 | -6.87 ± 4.6%
9 | C[C@@H]1CCN(C(=O)CC#N)C[C@@H]1N(C)c1ncnc2[nH]ccc12 | -17.5 ± 21%
10 | CCN(CCCOc1ccc2c(Nc3cc(CC(=O)Nc4cccc(F)c4)[nH]n3)ncnc2c1)CCOP(=O)(O)O | -79.3 ± 96%
11 | Cn1cc(/C=C2\C(=O)Nc3cccnc32)c2ccccc21 | -49.9 ± 14%
12 | N#Cc1c(NC(=O)c2cccc3ccccc23)sc2c1CCCC2 | -226 ± 330%
13 | CC(C)c1cc(/C=C(\C#N)C(=O)NCCCc2ccccc2)cc(C(C)C)c1O [Tyrphostin SU 1498] | 50.29 ± 0.083%
14 | COc1ccc2c3n(c(=NC(=O)c4cccnc4)nc2c1OC)CCN3 | -0.0325 ± 8.7%
15 | CNc1cc2c(Nc3cccc(Br)c3)ncnc2cn1 | 30.2 ± 36%
16 | CCn1c(-c2nonc2N)nc2cnc(Oc3cccc(NC(=O)c4ccc(OCCN5CCOCC5)cc4)c3)cc21 | 54.4 ± 77%
17 | Nc1cc(C(F)(F)F)c(-c2cc(N3CCOCC3)nc(N3CCOCC3)n2)cn1 | -76.8 ± 110%
18 | Cc1ccc(NC(=O)c2ccc(CN3CCN(C)CC3)cc2)cc1Nc1nccc(-c2cccnc2)n1 [Imatinib (free base)] | 33.2 ± 16%
19 | Cn1c2ccccc2c2c3c(c4c5ccccc5n(CCC#N)c4c21)CNC3=O | -29.9 ± 36%
